What all share (experiment): DAPPL (digital affinity profiling via proximity ligation, sequencing); 10 mM Tris-HCl pH 7.5, 50 mM NaCl, 1 mM DTT, 4% glycerol, room temperature, 30 min; GST-TFs on glutathione beads, 16-mer random dsDNA library, 0.1% formaldehyde crosslink after washing; high values mean tight binding
Settings in all cases: protein: recombinant; tags: N-terminal GST; dsDNA, one strand shown

Test [1] concerns the target T1, FLI1 (Homo sapiens, UniProt Q01543 1-452).
T1 sequence: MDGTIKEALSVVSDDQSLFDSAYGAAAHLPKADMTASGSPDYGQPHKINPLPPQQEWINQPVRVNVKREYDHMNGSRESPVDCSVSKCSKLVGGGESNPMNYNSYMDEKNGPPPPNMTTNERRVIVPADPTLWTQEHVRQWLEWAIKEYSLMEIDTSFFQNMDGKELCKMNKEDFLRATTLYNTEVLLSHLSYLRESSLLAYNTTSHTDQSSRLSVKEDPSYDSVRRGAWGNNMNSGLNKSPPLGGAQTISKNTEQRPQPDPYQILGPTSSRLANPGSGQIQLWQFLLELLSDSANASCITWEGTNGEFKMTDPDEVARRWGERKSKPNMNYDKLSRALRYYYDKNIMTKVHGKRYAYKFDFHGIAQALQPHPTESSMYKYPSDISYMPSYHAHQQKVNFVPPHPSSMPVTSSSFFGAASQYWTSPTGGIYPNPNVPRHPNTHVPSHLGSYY
A digest of the protocol:
(§1)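 Beads coated with glutathione captured GST-fused human transcription factors that had been expressed in yeast, and the factors were then given DNA barcodes and pooled with a tag-only sample. The pools were incubated with 200 nmole of a random double-stranded 16-mer DNA library in Tris/NaCl/DTT/glycerol buffer for 30 min at room temperature, washed, crosslinked with 0.1% formaldehyde and proximity-ligated with BsaI/T4 ligase at 37 °C for 1 h. PCR amplification and Illumina NextSeq500 sequencing came last. Binding signal is each hexamer's read frequency for a factor divided by its frequency for the tag-only sample.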

In test [2] the target is T2, ELK1 (Homo sapiens, UniProt P19419 1-428).
T2 sequence: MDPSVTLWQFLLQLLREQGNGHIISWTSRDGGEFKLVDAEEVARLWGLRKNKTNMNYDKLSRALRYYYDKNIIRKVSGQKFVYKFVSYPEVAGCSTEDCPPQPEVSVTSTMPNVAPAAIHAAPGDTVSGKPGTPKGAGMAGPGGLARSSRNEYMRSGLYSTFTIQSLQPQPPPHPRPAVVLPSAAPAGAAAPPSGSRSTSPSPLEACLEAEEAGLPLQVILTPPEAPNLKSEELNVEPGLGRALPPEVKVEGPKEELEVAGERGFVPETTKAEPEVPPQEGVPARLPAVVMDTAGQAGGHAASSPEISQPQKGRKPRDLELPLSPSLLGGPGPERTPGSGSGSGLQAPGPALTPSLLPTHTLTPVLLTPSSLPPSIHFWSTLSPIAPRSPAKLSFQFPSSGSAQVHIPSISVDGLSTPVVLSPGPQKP
A digest of the protocol:
as §1

For test [3], the target named is T3, GABPA (Homo sapiens, UniProt Q06546 1-454).
T3 sequence: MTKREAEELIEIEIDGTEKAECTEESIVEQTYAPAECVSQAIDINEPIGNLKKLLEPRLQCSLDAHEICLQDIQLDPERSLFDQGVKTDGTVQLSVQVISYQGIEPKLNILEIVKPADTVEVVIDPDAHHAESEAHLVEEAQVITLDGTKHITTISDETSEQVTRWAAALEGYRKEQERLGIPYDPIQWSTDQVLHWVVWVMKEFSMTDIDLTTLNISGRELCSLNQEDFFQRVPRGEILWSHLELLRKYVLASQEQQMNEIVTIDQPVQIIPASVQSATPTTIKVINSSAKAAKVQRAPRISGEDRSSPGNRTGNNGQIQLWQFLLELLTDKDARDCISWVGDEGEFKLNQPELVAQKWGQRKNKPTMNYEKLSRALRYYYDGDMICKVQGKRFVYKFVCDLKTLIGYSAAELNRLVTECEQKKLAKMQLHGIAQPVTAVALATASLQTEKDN
A digest of the protocol:
as §1

Test [4] addresses T4, ERG (Homo sapiens, UniProt P11308 1-479).
T4 sequence: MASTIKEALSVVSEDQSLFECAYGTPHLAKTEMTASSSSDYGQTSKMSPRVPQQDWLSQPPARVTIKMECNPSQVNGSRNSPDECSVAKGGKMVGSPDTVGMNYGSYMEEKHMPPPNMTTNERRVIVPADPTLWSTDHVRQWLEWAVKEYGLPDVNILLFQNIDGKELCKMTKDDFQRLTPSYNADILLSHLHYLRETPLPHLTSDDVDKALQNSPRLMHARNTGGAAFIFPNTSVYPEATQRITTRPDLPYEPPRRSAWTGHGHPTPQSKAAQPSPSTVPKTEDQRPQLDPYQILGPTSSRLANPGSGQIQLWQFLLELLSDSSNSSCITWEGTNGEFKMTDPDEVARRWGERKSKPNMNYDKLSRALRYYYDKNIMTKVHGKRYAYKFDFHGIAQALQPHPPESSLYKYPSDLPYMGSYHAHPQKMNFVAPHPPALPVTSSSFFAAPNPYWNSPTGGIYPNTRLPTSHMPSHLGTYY
The essentials:
as §1

The target of test [5] is ELF1 (Homo sapiens, UniProt P32519 1-619). A digest of the protocol: as §1
ELF1, sequence (P32519 whole entry): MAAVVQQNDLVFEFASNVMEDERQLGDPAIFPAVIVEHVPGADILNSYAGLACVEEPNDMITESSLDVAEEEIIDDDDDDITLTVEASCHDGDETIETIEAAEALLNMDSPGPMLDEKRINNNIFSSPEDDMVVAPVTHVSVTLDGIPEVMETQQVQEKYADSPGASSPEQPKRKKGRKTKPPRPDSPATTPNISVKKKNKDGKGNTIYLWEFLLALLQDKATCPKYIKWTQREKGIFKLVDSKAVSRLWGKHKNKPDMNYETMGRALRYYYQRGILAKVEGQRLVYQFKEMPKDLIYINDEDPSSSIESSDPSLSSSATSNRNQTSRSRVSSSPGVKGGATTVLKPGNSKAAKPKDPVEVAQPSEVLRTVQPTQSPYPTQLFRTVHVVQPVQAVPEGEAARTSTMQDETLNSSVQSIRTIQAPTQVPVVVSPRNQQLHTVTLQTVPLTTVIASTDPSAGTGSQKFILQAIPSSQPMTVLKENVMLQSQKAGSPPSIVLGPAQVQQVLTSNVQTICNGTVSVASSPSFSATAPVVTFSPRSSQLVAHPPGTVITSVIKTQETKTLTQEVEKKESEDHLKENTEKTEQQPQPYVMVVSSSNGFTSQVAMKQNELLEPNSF
Test [6] concerns the target T5, EHF (Homo sapiens, UniProt Q9NZC4 1-300).
T5 sequence: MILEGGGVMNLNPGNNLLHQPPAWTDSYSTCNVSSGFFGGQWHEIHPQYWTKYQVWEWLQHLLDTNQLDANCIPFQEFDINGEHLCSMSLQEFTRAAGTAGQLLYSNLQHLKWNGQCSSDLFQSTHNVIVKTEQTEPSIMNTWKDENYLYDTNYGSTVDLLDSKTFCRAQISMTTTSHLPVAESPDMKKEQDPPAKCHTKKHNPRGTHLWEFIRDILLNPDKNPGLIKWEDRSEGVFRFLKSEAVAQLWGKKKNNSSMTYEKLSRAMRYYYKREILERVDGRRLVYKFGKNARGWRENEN
The essentials:
as §1

Test [7] concerns the target SPI1 (Homo sapiens, UniProt P17947 1-270). The essentials:
as §1

For test [8], the target named is SPIB (Homo sapiens, UniProt Q01892 1-262). The essentials: as §1
SPIB, sequence (Q01892 whole entry): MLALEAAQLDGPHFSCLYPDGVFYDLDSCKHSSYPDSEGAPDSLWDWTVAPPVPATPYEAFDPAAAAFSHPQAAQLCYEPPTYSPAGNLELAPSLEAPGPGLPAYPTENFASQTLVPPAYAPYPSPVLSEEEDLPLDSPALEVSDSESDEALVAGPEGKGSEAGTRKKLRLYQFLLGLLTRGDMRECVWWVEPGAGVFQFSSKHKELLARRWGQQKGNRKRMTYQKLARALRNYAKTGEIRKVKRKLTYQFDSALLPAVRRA
In test [9] the target is T6, ELK3 (Homo sapiens, UniProt P41970 1-407).
T6 sequence: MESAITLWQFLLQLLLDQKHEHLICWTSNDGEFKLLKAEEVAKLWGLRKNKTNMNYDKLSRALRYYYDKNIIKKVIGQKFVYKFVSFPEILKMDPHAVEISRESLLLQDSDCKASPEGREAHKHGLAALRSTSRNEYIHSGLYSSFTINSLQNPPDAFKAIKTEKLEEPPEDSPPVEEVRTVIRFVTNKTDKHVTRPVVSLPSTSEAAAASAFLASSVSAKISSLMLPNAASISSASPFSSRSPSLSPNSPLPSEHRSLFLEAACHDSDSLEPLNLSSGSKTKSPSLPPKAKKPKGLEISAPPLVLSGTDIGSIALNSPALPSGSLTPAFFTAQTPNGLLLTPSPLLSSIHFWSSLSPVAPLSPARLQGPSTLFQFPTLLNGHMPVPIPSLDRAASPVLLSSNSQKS
A digest of the protocol: as §1

For AACCTG, the binding signal in test [1] was 1.19 fold enrichment (6-mer frequency, TF over GST control); in test [2], 1.2 fold enrichment (6-mer frequency, TF over GST control); in [3], 1.17 fold enrichment (6-mer frequency, TF over GST control); in [4], 1.09 fold enrichment (6-mer frequency, TF over GST control); in test [5], 1.16 fold enrichment (6-mer frequency, TF over GST control); in test [6] it was 1.22 fold enrichment (6-mer frequency, TF over GST control). Also, the binding signal in test [7] is 1.27 fold enrichment (6-mer frequency, TF over GST control); in [8] it was 1.12 fold enrichment (6-mer frequency, TF over GST control); in test [9], 1.21 fold enrichment (6-mer frequency, TF over GST control).
On to GGCTTC, for which the binding signal in test [1] was 1.68 fold enrichment (6-mer frequency, TF over GST control); in test [2] it was 1.8 fold enrichment (6-mer frequency, TF over GST control); in [3], 1.57 fold enrichment (6-mer frequency, TF over GST control); in test [4] it was 1.79 fold enrichment (6-mer frequency, TF over GST control); in test [5], 1.62 fold enrichment (6-mer frequency, TF over GST control); in test [6], 1.78 fold enrichment (6-mer frequency, TF over GST control). In addition, the binding signal in test [7] was 1.65 fold enrichment (6-mer frequency, TF over GST control); in test [8], 1.78 fold enrichment (6-mer frequency, TF over GST control); in test [9], 1.81 fold enrichment (6-mer frequency, TF over GST control).
In the case of ATCGCC, the binding signal in [1] is 1.28 fold enrichment (6-mer frequency, TF over GST control); in test [2], 1.36 fold enrichment (6-mer frequency, TF over GST control); in test [3], 1.27 fold enrichment (6-mer frequency, TF over GST control); in test [4], 1.29 fold enrichment (6-mer frequency, TF over GST control); in test [5], 1.23 fold enrichment (6-mer frequency, TF over GST control); in [6], 1.37 fold enrichment (6-mer frequency, TF over GST control). In addition, the binding signal in [7] was 1.22 fold enrichment (6-mer frequency, TF over GST control); in [8], 1.29 fold enrichment (6-mer frequency, TF over GST control); in [9] it was 1.27 fold enrichment (6-mer frequency, TF over GST control).
With TCTGCA, the binding signal was 1.42 fold enrichment (6-mer frequency, TF over GST control) in test [1]; 1.4 fold enrichment (6-mer frequency, TF over GST control) in test [2]; 1.31 fold enrichment (6-mer frequency, TF over GST control) in test [3]; 1.25 fold enrichment (6-mer frequency, TF over GST control) in test [4]; 1.3 fold enrichment (6-mer frequency, TF over GST control) in test [5]; 1.27 fold enrichment (6-mer frequency, TF over GST control) in test [6]. Further, the binding signal in test [7] was 1.33 fold enrichment (6-mer frequency, TF over GST control); in test [8], 1.41 fold enrichment (6-mer frequency, TF over GST control); in [9] it was 1.48 fold enrichment (6-mer frequency, TF over GST control).
With TTAACG, the binding signal in test [1] was 1.12 fold enrichment (6-mer frequency, TF over GST control); in test [2], 1.17 fold enrichment (6-mer frequency, TF over GST control); in test [3], 1.21 fold enrichment (6-mer frequency, TF over GST control); in test [4], 1.17 fold enrichment (6-mer frequency, TF over GST control); in [5] it was 1.23 fold enrichment (6-mer frequency, TF over GST control); in [6] it was 1.15 fold enrichment (6-mer frequency, TF over GST control). Besides, the binding signal in [7] was 1.26 fold enrichment (6-mer frequency, TF over GST control); in test [8], 1.26 fold enrichment (6-mer frequency, TF over GST control); in test [9], 1.32 fold enrichment (6-mer frequency, TF over GST control).
With CTTTTC, the binding signal in test [1] is 1.44 fold enrichment (6-mer frequency, TF over GST control); in [2] it was 1.51 fold enrichment (6-mer frequency, TF over GST control); in test [3], 1.34 fold enrichment (6-mer frequency, TF over GST control); in test [4] it was 1.43 fold enrichment (6-mer frequency, TF over GST control); in test [5], 1.38 fold enrichment (6-mer frequency, TF over GST control); in test [6] it was 1.39 fold enrichment (6-mer frequency, TF over GST control). The binding signal in test [7] is 1.65 fold enrichment (6-mer frequency, TF over GST control); in test [8], 1.53 fold enrichment (6-mer frequency, TF over GST control); in [9] it was 1.23 fold enrichment (6-mer frequency, TF over GST control).
In the case of AAGATT, the binding signal in test [1] was 1.1 fold enrichment (6-mer frequency, TF over GST control); in test [2], 1.17 fold enrichment (6-mer frequency, TF over GST control); in test [3], 1.18 fold enrichment (6-mer frequency, TF over GST control); in test [4], 1.17 fold enrichment (6-mer frequency, TF over GST control); in test [5], 1.19 fold enrichment (6-mer frequency, TF over GST control); in [6], 1.16 fold enrichment (6-mer frequency, TF over GST control). The binding signal in [7] was 1.12 fold enrichment (6-mer frequency, TF over GST control); in test [8], 1.16 fold enrichment (6-mer frequency, TF over GST control); in test [9], 1.04 fold enrichment (6-mer frequency, TF over GST control).

The record behind these values is paper PMC7862700, “An all-to-all approach to the identification of sequence-specific readers for epigenetic DNA modifications on cytosine”.
